Compound activity as filed in PubChem BioAssay.
Anthrax LT inh: blocks cellular internalization of anthrax lethal toxin. Cells, anthrax lethal toxin internalization, FRET ratio (460/530). Potency, µM (highest dose often 40 µM), without a hit: at the highest dose activity change, negative = inhibition, most hits filed as inhibitors. actives 0.67% (n = 70,000). AID 912; also: % is scaled to controls: 0 for no effect and ±100 for the full control effect; nearly all actives have a fitted effect of over 50% in size
AmpC nodet inh: inhibitors of E. coli AmpC beta-lactamase without detergent | P00811 | AmpC nitrocefin hydrolysis, absorbance 480 nm, no detergent | Potency, µM (top dose mostly 28.7 µM), for inactives: at the highest dose activity change, negative = inhibition | actives 1.8% (n = 71,000) | AID 585; also: % of control where 0% means no effect
Target sequence (P00811 whole entry, looked up): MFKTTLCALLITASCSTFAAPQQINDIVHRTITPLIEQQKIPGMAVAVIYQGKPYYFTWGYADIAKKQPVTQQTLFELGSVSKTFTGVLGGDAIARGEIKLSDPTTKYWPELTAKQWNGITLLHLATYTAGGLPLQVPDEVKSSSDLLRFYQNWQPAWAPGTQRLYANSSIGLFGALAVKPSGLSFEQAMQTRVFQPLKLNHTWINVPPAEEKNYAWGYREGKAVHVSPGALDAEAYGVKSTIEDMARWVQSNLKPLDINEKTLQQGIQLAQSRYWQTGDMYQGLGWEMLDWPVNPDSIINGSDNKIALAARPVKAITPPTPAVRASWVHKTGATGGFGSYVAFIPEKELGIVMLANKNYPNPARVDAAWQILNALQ
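AmpC in 20 mM phosphate buffer pH 7.0 was preincubated 15 min at room temperature with compounds. Nitrocefin (800 uM stock) was then added and hydrolysis followed at 480 nm every 20 s for 4 min.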
AmpC inh det: inhibitors of E. coli AmpC beta-lactamase with detergent; P00811; purified AmpC, nitrocefin hydrolysis with detergent; Potency, µM (titrated, usually from 28.7 µM), for inactives: at the highest dose activity change, negative = inhibition; actives 0.09% (n = 71,000); AID 584; active = well fitted curve in the direction sought with a large enough effect; inconclusive = small, poorly fitted or top-dose-only effect; also: % is scaled to controls: 0 for no effect and ±100 for the full control effect
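E. coli AmpC (5.3 nM) in 20 mM phosphate pH 7.0 with 0.01% Triton X-100, preincubated 15 min RT with compound; nitrocefin (2 uL of 800 uM stock) hydrolysis followed by 480 nm absorbance every 20 s over 4 min.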
SmPrx2 inh: Schistosoma mansoni Prx2 inhibition; S. mansoni Prx2 activity coupled to TGR/GSH (TGR is thioredoxin glutathione reductase), NADPH fluorescence loss, qHTS; Potency, µM; actives 0.07% (n = 65,000); AID 448
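qHTS, coupled TGR/Prx2 format; 15 min compound preincubation at RT; reaction started with H2O2 (2.5 mM aliquot); kinetic NADPH fluorescence decrease, ex 365/em 450 nm.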
* hit, by the source's call; ? = inconclusive; · = no result given; [ ] = another dose, or the depositor's remark. Most compounds without a hit are left out; they make up all but 2.6% or so of the library. Unless noted, calls follow the shape of the full dose curve. Potency is read from the fitted curve at half-maximal effect.

SMILES | Anthrax LT inh | AmpC nodet inh | AmpC inh det | SmPrx2 inh
CCCN(CCC)c1c([N+](=O)[O-])cc(C(F)(F)F)cc1[N+](=O)[O-] | 5µM* | -15% | 10% | ·
CCOC(=O)N1CCC(Nc2c(NCCN3CCN(Cc4ccccc4)CC3)c(=O)c2=O)CC1 | -7% | 3% | 0% | >57
CCOC(=O)C(C(C)=O)c1c(Br)c(O)c(O)c2c(C(=O)c3ccc(C)cc3)coc12 (stereo not given) | ? | 6.3µM* | -3% | >57
CCOC(=O)CCN1C(=O)[C@H]2[C@H]3[C@H](O)[C@H](O)C/C(=N/OC[C@@H](O)COCc4ccco4)[C@@H]3CC[C@@H]2C1=O | 8%[8 µM] | · | · | ·
CC(=O)O[C@H]1CC[C@@]2(C)[C@@H](CC[C@@]3(C)[C@H]2C(=O)C=C2[C@H]4C[C@](C)(C(=O)OCCN5CCCCC5)CC[C@]4(C)CC[C@@]23C)C1(C)C | ? | 13% | 3% | >57
CCOC(=O)C1CCN(c2c(NCCCN3CCN(Cc4ccccc4)CC3)c(=O)c2=O)CC1 | 3% | 19% | 10% | >57
Cc1ccc(N2C(=O)c3ccccc3C2O)nc1 (stereo not given) | 14% | 4µM*[single pt active] | 12% | >57
CCCSc1nnc(Cn2c(=O)sc3ccccc32)n1C | -14% | 4µM*[single pt active] | 12% | >57
COc1cccc(C2CC(c3ccccc3)Nc3ncnn32)c1 (stereo not given) | -29% | 23% | -1% | >57
CCC(C)NC(=O)c1ccc(CS(=O)(=O)c2ccc(OC)cc2)o1 (stereo not given) | -7% | 4µM*[single pt active] | 12% | >57
CC(Oc1ccc(Cl)cc1Cl)C(=O)Nc1ccncc1 (stereo not given) | 7.9µM* | 19% | -3% | >57
O=C(Nc1ccc(Cc2ccncc2)cc1)c1ccc(Br)o1 | -15% | 3% | -4% | >57
COc1ccc(N2CCN(CCCNC(=O)CC3Oc4ccc(C)cc4NC3=O)CC2)cc1 (stereo not given) | ? | 4µM*[single pt active] | 13% | >57
CCC(C)NC(=O)CS(=O)Cc1nc(-c2ccccc2C)oc1C (stereo not given) | -11% | 4µM*[single pt active] | 11% | >57
O=C(O)COc1ccc(C(=O)Cc2ccc3c(c2)OCCCO3)c(O)c1 | -7% | -11% | -1% | >57
CCN(CC)C(=O)C1CCCc2c1[nH]c1ccc(Cl)cc21 (stereo not given) | -17% | 4µM*[single pt active] | 15% | ·
COc1ccc(-n2nnnc2S(=O)(=O)CC(=O)N2CCCCC2)cc1 | 3.2µM* | 11% | 8% | ?
Cc1noc(C)c1-c1nc(N(C)Cc2ccco2)c2ccccc2n1 | ? | 21% | -6% | >57
Cc1oc(-c2ccccc2F)nc1CS(=O)CC(=O)NCc1cccs1 (stereo not given) | 0% | 4µM*[single pt active] | 10% | >57
CC(=O)c1ccc(OCC(O)CN2CCC(C)CC2)cc1 (stereo not given) | -8% | 4µM*[single pt active] | 12% | >57
Cc1ccc(N=Nc2c(O)ccc3cc(S(=O)(=O)O)ccc23)cc1 | -14%[8 µM] | -1%[5.75 µM] | -5%[5.75 µM] | >57
CC(C)CO/N=C1/C[C@@H](O)[C@@H](O)[C@@H]2[C@@H]3C(=O)N(Cc4ccccc4)C(=O)[C@H]3CC[C@@H]12 | 2%[8 µM] | · | · | ·
Cc1ccc(S(=O)(=O)N2CCN(C(=O)CSc3nc4ccccc4c(=O)[nH]3)CC2)cc1 | -5% | 0% | -4% | >57
Cn1c(C(=O)N2CCN(C3CCCCC3)CC2)cc2c(=O)n(C)c3ccccc3c21 | -6% | 4µM*[single pt active] | 13% | >57
CCCCNc1nc(N(C)c2ccccc2)nc(-n2ccnc2)n1 | 13µM* | 28% | -3% | >57
SMILES | Anthrax LT inh | AmpC nodet inh | AmpC inh det | SmPrx2 inh
[Cu].[NH-][C@H](CC(=O)O)C(=O)O.[NH-][C@H](CC(=O)O)C(=O)O | 6%[8 µM] | 11%[5.75 µM] | 0%[5.75 µM] | >57
COc1cccc(Cn2c(=O)cnc3cnc(N4CCN(C)CC4)nc32)c1 | ? | 50% | 1% | >57
COc1ccc(OC)c(CCNC(=O)CC2Oc3ccccc3NC2=O)c1 (stereo not given) | -7% | 14% | 10% | >57
CCOC(=O)N1CCN(C(=O)c2ccccc2-c2ccccc2)CC1 | ? | 43% | -2% | >57
CCN1CCC[C@@H]1CNC(=O)c1c(OC)ccc(I)c1O | -13% | 7% | -2% | >57
COc1ccc(NC(=O)N2CC[C@@]3(CCCNC3)C2)cc1 | -10% | 4% | 2% | >57
N#CC(C#N)=NNc1ccc2cn[nH]c2c1 | -11%[8 µM] | -1%[5.75 µM] | -4%[5.75 µM] | ·
Cc1nn(-c2nc3ccccc3s2)c(C)c1Oc1ccccc1O | 10µM* | -24% | -5% | >57
O=C(O)c1ccc(Cl)c(Cl)c1 | -4% | -12% | 8% | ·
CSc1nnc(Cn2c(=O)sc3ccccc32)n1C | -12% | 4µM*[single pt active] | 12% | >57
CN1CCN(c2ncc3ncc(=O)n(Cc4cccs4)c3n2)CC1 | -10% | -4% | 0% | >57
COc1cccc(Cn2c(=O)cnc3cnc(N4CCOCC4)nc32)c1 | ? | 29% | -1% | >57
Nc1nc2c(nc(Br)n2[C@@H]2O[C@H]3COP(=O)(O)O[C@@H]3[C@H]2O)c(=O)[nH]1 | -12% | -2% | -2% | >57
Cn1c(C(=O)N2CCN(c3ccc(Cl)cc3)CC2)cc2c(=O)n(C)c3ccccc3c21 | -25% | 4µM*[single pt active] | 10% | >57
CC(C)Cc1nnc(NS(=O)(=O)c2ccc(Cl)cc2)s1 | -14% | 4µM*[single pt active] | 25% | >57
COc1ccc(-c2noc(CN(C)S(=O)(=O)c3ccc(Cl)cc3)n2)cc1OC | 13µM* | 104% | -5% | >57
COc1ccc2c(c1)[C@]13CCCC[C@@H]1[C@H](C2)NCC3 | 23% | 1% | -1% | >57
CCC1(CC)C(=O)NC(=NCCc2c[nH]c3ccccc23)NC1=O | ? | 5% | -1% | >57
CCCCCNCCCCC | -1% | 1% | 9% | ·
Cc1cc(C)nc(SCC(=O)Nc2ccc(S(=O)(=O)Nc3onc(C)c3C)cc2)n1 | -5% | 7% | 5% | >57
CC1CCN(Cc2ccc(NC(=O)CC3Oc4ccccc4NC3=O)cc2)CC1 (stereo not given) | -5% | 4µM*[single pt active] | 12% | >57
OC(COc1ccc(Cl)c2ccccc12)CN1CCN(c2ccccn2)CC1 (stereo not given) | 10µM* | 84% | 7% | >57
CCCN1C(=O)c2cc(C(=O)NC3CCCCCC3)ccc2C1O (stereo not given) | -4% | 4µM*[single pt active] | 15% | >57
CC[C@H](CO)NCCN[C@@H](CC)CO | 11%[3.58 µM] | -13%[12.8 µM] | -1%[12.8 µM] | >57
O=C(NCCN1C(=O)C2C3C=CC(C3)C2C1=O)Nc1ccccc1 (stereo not given) | -2% | 4µM*[single pt active] | 14% | >57
CCN(CC)CCCN1C(=O)C(O)=C(C(C)=O)C1c1ccc(OC)cc1OC (stereo not given) | -3% | 4µM*[single pt active] | 12% | >57
Cn1c(Cn2c(=O)sc3ccccc32)nnc1SCC(=O)N1CCOCC1 | -2% | 4µM*[single pt active] | 13% | >57
Cc1ccc(-c2nc(CS(=O)CC(=O)NCc3ccccn3)c(C)o2)cc1 (stereo not given) | -9% | 4µM*[single pt active] | 12% | >57
c1ccc(CC2CCN(c3nc4ccccc4n4nnnc34)CC2)cc1 | -8% | 13µM* | 12% | >57
O=S(=O)(c1cccc2c(I)cccc12)N1CCCNCC1 | 3.2µM* | 42% | -3% | >26
